Screening results as filed in PubChem.
Bim-Bcl-B – human Bim-Bcl-B interaction inhibition; Q9HD36; bead-based flow cytometry, Bim peptide-Bcl-B binding; inhibition, % at 10 µM; actives 0.073% (n = 190,000)
Target sequence (Q9HD36 whole entry, looked up): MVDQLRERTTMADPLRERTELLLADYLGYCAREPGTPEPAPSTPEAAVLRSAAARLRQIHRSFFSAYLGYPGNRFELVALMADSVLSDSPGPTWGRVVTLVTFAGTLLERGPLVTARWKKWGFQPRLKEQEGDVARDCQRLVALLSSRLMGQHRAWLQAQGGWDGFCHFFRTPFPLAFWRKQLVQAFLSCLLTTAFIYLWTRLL
Bcl-XL Bim block – inhibitors of Bim-Bcl-XL interaction, human | inhibition, % at 10 µM | actives 0.04% (n = 190,000) | Bim peptide-Bcl-XL binding, bead flow cytometry, fluorescence
Wee1 stabilizer – blocks degradation of human Wee1 kinase. AID 1321. actives 1.2% (n = 220,000). reporter increase, % at 5 µM. P30291. HeLa Luc-Wee1K328M stability, luciferase luminescence; 100% = proteasome inhibitor MG132 effect;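 active means activation above the mean of all tested compounds plus 3 SD, set per screening run, cut at about 8.8% in these data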;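 further: cells exposed to compound for 20 h before luminescence read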
Bcl-2 Bim block – disrupts Bim peptide binding to human Bcl-2; P10415; Bead-based flow cytometry, Bim peptide-Bcl-2 binding; inhibition, % at 10 µM; actives 0.06% (n = 190,000); in the data active means inhibition above about 40%
Target sequence (P10415 whole entry, looked up): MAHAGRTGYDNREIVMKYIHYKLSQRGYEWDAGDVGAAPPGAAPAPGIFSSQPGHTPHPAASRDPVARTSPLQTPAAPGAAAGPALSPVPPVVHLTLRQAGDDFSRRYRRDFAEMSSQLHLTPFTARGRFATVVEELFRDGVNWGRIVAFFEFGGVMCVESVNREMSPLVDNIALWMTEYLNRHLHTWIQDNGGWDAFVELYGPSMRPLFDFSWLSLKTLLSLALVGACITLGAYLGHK
Bim-Bcl-W – inhibitors of Bim-Bcl-W interaction, human. Q92843. bead-based flow cytometry, Bim peptide-Bcl-W binding. inhibition, % at 10 µM. actives 0.02% (n = 190,000);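 further: higher means less fluorescent Bim peptide bound to Bcl-W beads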
Bfl-1 Bim block – inhibitors of Bim-Bfl-1 interaction, human; Q16548; Bead-based flow cytometry, Bim-Bfl-1 binding inhibition; inhibition, % at 10 µM; actives 0.12% (n = 190,000)
Target sequence (Q16548 whole entry, looked up): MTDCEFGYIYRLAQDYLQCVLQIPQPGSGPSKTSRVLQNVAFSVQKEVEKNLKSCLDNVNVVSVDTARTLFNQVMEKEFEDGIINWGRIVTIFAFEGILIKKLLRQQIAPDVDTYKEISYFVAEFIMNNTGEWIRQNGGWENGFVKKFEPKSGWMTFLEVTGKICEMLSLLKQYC
Wee1 stab conf – human Wee1 degradation inhibition, confirmation. actives 4% (n = 1,100). HeLa Luc-Wee1K328M degradation, luminescence; vehicle 0%, proteasome-blocked wells 100%. shares compounds with Wee1 stabilizer. activation, % at 5 µM; in the data active means activation above about 8.9%
Large screens that a line does not name were inactive (follow-up assays come after a bar, where shown). An excerpt weighted towards active compounds, which were near 1.4% of everything screened. Unless noted, no stated cut-off is given here; in the data, active means inhibition above about 40%.

O=C(c1ccc(NC(=O)C2(c3ccccc3)CCCC2)cc1)N1CCOCC1	Wee1 stabilizer 27 (no result: Bim-Bcl-B, Bcl-XL Bim block, Bcl-2 Bim block, Bim-Bcl-W, Bfl-1 Bim block) | Wee1 stab conf inactive
Cc1ccc(CN2C(=O)CCC2C(=O)NCCCN2CCOCC2)cc1 (stereo not drawn)	none
Cc1ccc(CN2CCN(Cc3cccn3-c3nccs3)CC2CCO)cc1 (stereo not drawn)	Wee1 stabilizer 13 | Wee1 stab conf inactive
O=C1CC(C(=O)Nc2ccccc2)N=C(N2CCOCC2)N1 (stereo not drawn)	Wee1 stabilizer 11 | Wee1 stab conf inactive
Cc1cc(N2C(=O)[C@@H]3[C@H](C2=O)[C@@H]2C[C@H]3C(Br)C2Br)no1 (stereo partly drawn)	none (no result: Bim-Bcl-B, Bcl-XL Bim block, Bcl-2 Bim block, Bim-Bcl-W, Bfl-1 Bim block)
COc1ccc(N2CCN(CC(=O)Nc3cccc(S(=O)(=O)N4CCOCC4)c3)CC2)cc1	none
COc1ccc(OCC(O)Cn2c(=N)n(CCN3CCCCC3)c3ccccc32)cc1 (stereo not drawn)	Wee1 stabilizer 14 | Wee1 stab conf inactive
CCCN(C(=O)c1cc2c(s1)CCC2)c1c(N)n(Cc2ccccc2)c(=O)[nH]c1=O	none (no result: Bim-Bcl-B, Bcl-XL Bim block, Bcl-2 Bim block, Bim-Bcl-W, Bfl-1 Bim block)
COc1cccc(NC(=O)Nc2ccc3c(c2)nnn3C)c1	Wee1 stabilizer 16 | Wee1 stab conf inactive
COc1ccc(-c2c(C)c3ccc(OCC(C)=O)cc3oc2=O)cc1	none
O=[N+]([O-])c1cccc(OCc2cn3cccnc3n2)c1	none
CCC(=O)Nc1ccc(NC(=O)c2ccccc2)nc1	none
Cc1nc2cc(CC(=O)O)ccc2o1	none
Cc1ccccc1C(=O)Nc1nnc(SC(C)C)s1	none
COC(=O)Cc1ccc(NC(=S)NCc2ccccc2OC)cc1	none
O=C(CSc1n[nH]c(=O)[nH]c1=O)Nc1ccc2c(c1)C(=O)c1ccccc1C2=O	none (no result: Bim-Bcl-B, Bcl-XL Bim block, Bcl-2 Bim block, Bim-Bcl-W, Bfl-1 Bim block)
O=C1CC(C(=O)Nc2ccc(F)c(Cl)c2)N=C(N2CCCCC2)N1 (stereo not drawn)	none
O=C(CNCC1(N2CCOCC2)CCCCC1)Nc1ccc(Cl)cc1	Wee1 stabilizer 19.3 | Wee1 stab conf inactive
CCC(CC)C(=O)Nc1cccc(C(=O)NC(C)(C)C)c1	none
O=C(CSc1nc2cc(Cl)ccc2s1)Nc1cccc(S(=O)(=O)N2CCOCC2)c1	none
Cc1cc(C)n2nc(CC(=O)NCc3ccc(F)cc3)nc2n1	none
CCC(O)(CC)C(=O)N=Nc1c(O)[nH]c2ccccc12	Wee1 stabilizer 11 | Wee1 stab conf inactive
COc1cc(/C=N/NC(=O)c2ccc(CSc3nncn3C)cc2)cc(OC)c1O	Wee1 stabilizer 11.4 | Wee1 stab conf inactive
CN1/C(=C\C(=O)c2cccnc2)Sc2ccccc21	Wee1 stabilizer 13 | Wee1 stab conf inactive
C=CCNC(=O)/C=C/c1c(F)cccc1Cl	Wee1 stabilizer 13 | Wee1 stab conf inactive
CN(CC(O)COCc1ccccc1F)C1CCCCC1 (stereo not drawn)	none (no result: Bim-Bcl-B, Bcl-XL Bim block, Bcl-2 Bim block, Bim-Bcl-W, Bfl-1 Bim block)
O=C(NCCN1CCOCC1)C1CCC(=O)N1Cc1ccc(F)cc1 (stereo not drawn)	Wee1 stabilizer 11 | Wee1 stab conf inactive
COCCCNC(=O)Cn1cnc2sc(C)c(S(=O)(=O)N3CCN(c4ncccn4)CC3)c2c1=O	none
O=C1OCC2=C1C(c1ccc(Cl)cc1)CC(=O)N2c1ccc(F)cc1 (stereo not drawn)	Wee1 stabilizer 14 | Wee1 stab conf inactive
O=C(COC(=O)c1ccc([N+](=O)[O-])s1)Nc1ncc(C(F)(F)F)cc1Cl	none
O=[N+]([O-])c1ccc(S(=O)(=O)N2CCN=C2SCc2cccnc2)cc1	Wee1 stabilizer 12 | Wee1 stab conf inactive
COc1ccc(C(C2C(=O)CC(C)(C)CC2=O)C2C(=O)CC(C)(C)CC2=O)cc1	none (no result: Bim-Bcl-B, Bcl-XL Bim block, Bcl-2 Bim block, Bim-Bcl-W, Bfl-1 Bim block)
Cc1ccc(S(=O)(=O)C2(C(=O)Nc3cccnc3)CC2)cc1	none
O=C(Nc1cccnc1)c1ccc(S(=O)(=O)N2CCCCCC2)cc1	none
Cc1nc(-c2ccncc2)sc1C(=O)Nc1ccc(Br)cc1	none
Cc1ccc(-n2ncc(C#N)c2N)cc1	Wee1 stabilizer 11 (no result: Bim-Bcl-B, Bcl-XL Bim block, Bcl-2 Bim block, Bim-Bcl-W, Bfl-1 Bim block) | Wee1 stab conf inactive
CSCCC(NS(=O)(=O)c1ccc(Cl)cc1)C(=O)OCC(=O)c1c(C)[nH]c2ccccc12 (stereo not drawn)	none
Cn1c(SC/C=C/c2ccccc2)nnc1-c1ccco1	Wee1 stabilizer 12 | Wee1 stab conf inactive
COCCSc1nnc(NC(=O)c2ccc(NC(C)=O)cc2)s1	Wee1 stabilizer 14 | Wee1 stab conf inactive
CCOC(=O)C1=C(c2ccccc2)NC(=S)NC1c1ccc(C)c([N+](=O)[O-])c1 (stereo not drawn)	none
Oc1cccc2ccc[n+](CC(O)Cn3c4ccccc4c4ccccc43)c12 (stereo not drawn)	Wee1 stabilizer 18 | Wee1 stab conf inactive
O=C1CCCN1CCC12CC3CC(CC(C3)C1)C2	Wee1 stabilizer 12 | Wee1 stab conf inactive
COc1cccc2cc(-c3cn4ccc(C)cc4n3)c(=O)oc12	Wee1 stabilizer 14 (no result: Bim-Bcl-B, Bcl-XL Bim block, Bcl-2 Bim block, Bim-Bcl-W, Bfl-1 Bim block) | Wee1 stab conf inactive
COc1ccc(C2c3ccc(O)cc3Oc3ncn4nc(-c5ccccn5)nc4c32)cc1 (stereo not drawn)	Wee1 stabilizer 11 (no result: Bim-Bcl-B, Bcl-XL Bim block, Bcl-2 Bim block, Bim-Bcl-W, Bfl-1 Bim block) | Wee1 stab conf inactive
COc1cccc(CC(=O)Nc2nc3ccccc3[nH]2)c1	Wee1 stabilizer 12 | Wee1 stab conf inactive
CCN(CC)c1ccc(/C=N/NC(=S)NC)c(O)c1	Wee1 stabilizer 14 | Wee1 stab conf inactive
CC(C)[N+]1=C2C=CC=CC=C2SC12C([N+](=O)[O-])=CC(=[N+]([O-])[O-])C=C2[N+](=O)[O-] (stereo not drawn)	none (no result: Bim-Bcl-B, Bcl-XL Bim block, Bcl-2 Bim block, Bim-Bcl-W, Bfl-1 Bim block)
O=C(CCn1c(=O)oc2ccccc21)NCCN1CCc2ccccc2C1	none
CN(C)S(=O)(=O)c1cccc(-c2nn(-c3ccccc3)cc2/C=C(\C#N)c2nc3ccccc3[nH]2)c1	none
O=S(=O)(c1cccc2nsnc12)N1CCN(C/C=C/c2ccccc2)CC1	Wee1 stabilizer 11 | Wee1 stab conf inactive
CCCCN1C(=O)CC(Sc2ccccc2C(=O)O)C1=O (stereo not drawn)	none
CCOC(=O)Cn1c(=NC(=O)c2ccc([N+](=O)[O-])s2)sc2ccccc21	none
Cc1cc(C)n(CCOc2ccc(Cl)cc2Cl)n1	Wee1 stabilizer 11 | Wee1 stab conf inactive
COc1ccc(-n2nc(N)c(C(N)=O)n2)cc1	none
CN(CC(O)COc1ccccc1F)C1CCCCC1 (stereo not drawn)	Wee1 stabilizer 11 | Wee1 stab conf inactive
Cc1ccc(S(=O)(=O)C2(C(=O)Nc3ccc(Br)cc3)CC2)cc1	Wee1 stabilizer 14 | Wee1 stab conf inactive
N#Cc1c(C(F)(F)F)cc(C2CC2)[nH]c1=O	Wee1 stabilizer 15 | Wee1 stab conf inactive
C=CCNCCCOc1ccc(C(C)(C)c2ccccc2)cc1	Wee1 stabilizer 13 | Wee1 stab conf inactive
CCc1ccc(NC(=O)Nc2cccc(OC)c2)cc1	Wee1 stabilizer 12 | Wee1 stab conf inactive
Cc1ccc(NC(=O)CSc2nnc(-c3cccs3)o2)cc1S(=O)(=O)N(C)C	Wee1 stabilizer 21 | Wee1 stab conf inactive
Cc1cccc(NC(=O)Cn2cnc3c(oc4ccccc43)c2=O)c1C	none
COc1ccc(OCCn2c(=O)sc3ccccc32)cc1	Wee1 stabilizer 13 | Wee1 stab conf inactive
COC(=O)c1ccc(NC(=O)CSc2nnc(C(C)NC(=O)c3ccccc3Cl)n2C)cc1 (stereo not drawn)	Wee1 stabilizer 22 | Wee1 stab conf inactive
